14 compounds from PubChem BioAssay (NCATS) can be followed below.

Experiment [1] can be described thus: Cytometric Cell-Based qHTS for Inhibitors of the mTORC1 Signaling Pathway in MEF (Tsc2-/-, p53-/-) Cells (AID 2660).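 Further: percent of cells above a phospho-rpS6 to PI ratio cutoff in each well; series mostly up to about 38 µM.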 The gist of the method:
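Immunofluorescence qHTS of rpS6 Ser235/236 phosphorylation: MEFs (Tsc2-/-, p53-/-) treated 24 h, 37 C, in DMEM + 10% FBS. Alexa-488 signal normalized to PI count, referenced to rapamycin (7.5 nM) and DMSO; PI cell number recorded for viability.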
Background: qHTS replaces the single test concentration by a dilution series.

Experiment [2] in a line: High Content Imaging Cell-Based qHTS for Inhibitors of the mTORC1 Signaling Pathway in MEF (Tsc2-/-, p53-/-) Cells (AID 2666). Further: potency means the concentration at half of the fitted maximal effect. The gist of the method: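 Phospho-rpS6 (Ser235/236) immunofluorescence, normalized and scored as % positive cells using rapamycin and DMSO controls, was read in empty-vector Tsc2-/-, p53-/- MEFs after 24 h compound exposure at 37 C; propidium iodide counted cells.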

Experiment [3] is described as follows: High Content Imaging Cell-Based qHTS for Inhibitors of the mTORC1 Signaling Pathway in MEF Cells (AID 2667).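 Further: Tsc2-/- p53-/- MEFs stably re-expressing wild-type Tsc2 exposed 24 h; series mostly up to about 38 µM.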 The gist of the method:
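WT MEFs (Tsc2-/-, p53-/- re-expressing Tsc2), in DMEM + 10% FBS, were treated with compound for 24 h at 37 C. Cells were then fixed and stained for phospho-rpS6 Ser235/236 with propidium iodide as cell count. Values are % positive cells, with thresholds set against rapamycin-treated cells.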

Experiment [4] in a line: Cytometry Cell-Based qHTS for Inhibitors of the mTORC1 Signaling Pathway in MEF cells (AID 2668). Further: potency means the concentration at half of the fitted maximal effect. The gist of the method:
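WT MEFs (Tsc2-/-, p53-/- stably re-expressing WT Tsc2) in DMEM + 10% FBS received compounds 24 hrs after plating, for 24 hrs at 37 degree Celsius. Fixed cells stained with Alexa-488 anti-phospho-rpS6 Ser235/236 and propidium iodide; laser-scanning cytometry read-out.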

Experiment [5] has as its target Ubiquitin carboxyl-terminal hydrolase 2 (Homo sapiens) (UniProt O75604). As to the kind of experiment: qHTS Validation Assay for Inhibitors of Ubiquitin-specific Protease USP2a Using CHOP2 as the Reporter (AID 463106). The gist of the method:
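USP2 core (10 nM final) was preincubated with compound 30 min at RT in pH 8.0 Tris/CaCl2/beta-ME/CHAPS buffer. Ub-CHOP2 and reporter substrate (25 nM final each) were then added, with fluorescence (Ex 485/Em 531) read after 60 min. Data were normalized to NEM full inhibition and fitted to concentration-response curves.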

In experiment [6] the target is DNA polymerase III PolC-type (Bacillus subtilis (strain 168)) (UniProt P13267). As to the kind of experiment: qHTS Validation Assay for the Inhibitors of DNA Replication in Gram-Positive Bacteria (AID 485295).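 Further: PicoGreen fluorescence of double-stranded DNA made on primed circular M13 template; series mostly up to about 57 µM.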 The gist of the method:
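Reconstituted B. subtilis holoenzyme (Pol III, beta clamp, SSB, primase) was preincubated with compound at room temperature, then given single-stranded circular M13Gori plus dNTPs and NTPs. EDTA-containing PicoGreen stopped the reaction, and dsDNA product was read by fluorescence.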

The nature of experiment [7]: qHTS Validation Assay to Find Inhibitors of Chronic Active B-Cell Receptor Signaling (AID 485345; active means well fitted curve in the direction sought with a large enough effect in the main read-out, with a control signal flat, not every such curve was filed as active). The gist of the method: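 TMD8 ABC-DLBCL cells stably carrying doxycycline-inducible IkappaBalpha–green luciferase fusion plus unfused red luciferase; compounds 46 uM to 3 nM, 4 h at 37C with doxycycline. Corrected green/red luminescence ratio normalized to 10 uM MG-132 and basal cell wells; curves fitted.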

Experiment [8] deals with Beta-2 adrenergic receptor (Homo sapiens) (UniProt P07550). In words: qHTS validation assay of beta-arrestin-biased ligands of beta2-adrenergic receptor (AID 485366). The gist of the method:
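Arrestin-recruitment (Tango) reporter: ligand-bound beta2-AR recruits beta-arrestin, releasing tTA, which upregulates luciferase. Titrations of up to 46 microM incubated 18 hr at 37 degrees C before luminescent readout.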

In experiment [9] the target is Thioredoxin reductase 1, cytoplasmic (Rattus norvegicus) (UniProt O89049). As to the kind of experiment: qHTS Assay for Substrates of Mammalian Selenoprotein Thioredoxin Reductase 1 (TrxR1) (AID 488772).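 Further: NADPH fluorescence in the first read after selenite addition and not the 8 min delta; series mostly up to about 57 µM; a drop in NADPH fluorescence below the no-compound background marks a TrxR1 substrate.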 The gist of the method: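 Quantitative HTS in Tris-HCl buffer at pH 7.5 with EDTA and Tween-20, using rat TrxR1, 400 uM NADPH and 400 uM selenite (final). A fall in initial NADPH fluorescence relative to background marked substrate behaviour.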
Thioredoxin reductase 1, cytoplasmic (Rattus norvegicus), sequence (O89049 whole entry, looked up): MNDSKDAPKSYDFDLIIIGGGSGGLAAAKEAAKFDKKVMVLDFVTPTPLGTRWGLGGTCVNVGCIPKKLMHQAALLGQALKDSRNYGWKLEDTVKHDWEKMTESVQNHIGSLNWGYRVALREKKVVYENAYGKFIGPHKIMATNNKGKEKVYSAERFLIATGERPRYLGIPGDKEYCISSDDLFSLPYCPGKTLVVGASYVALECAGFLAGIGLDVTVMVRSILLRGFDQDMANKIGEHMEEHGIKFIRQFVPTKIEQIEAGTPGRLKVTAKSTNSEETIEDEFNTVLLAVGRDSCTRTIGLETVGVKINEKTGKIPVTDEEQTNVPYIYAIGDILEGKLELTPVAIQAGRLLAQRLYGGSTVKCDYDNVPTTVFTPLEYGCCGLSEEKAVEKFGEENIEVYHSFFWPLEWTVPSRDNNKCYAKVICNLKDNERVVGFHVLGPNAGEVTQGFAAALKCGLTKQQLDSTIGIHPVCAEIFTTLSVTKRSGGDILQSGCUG

Experiment [10] in a line: qHTS Assay for Identification of Small Molecule Inducers of Hypoxia Response (AID 2120; active means well fitted curve in the direction sought with a large enough effect in the signal ratio, with a control signal flat, not every such curve was filed as active; the % refers to the signal ratio). The gist of the method: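 ME-180 HRE-bla cells plated in Opti-MEM/0.5% dialyzed FBS, rested 4-5 h, then dosed with compound titrations by pin tool. After 17 h at 37 degrees C, CCF4 dye loaded 2.5 h at RT; 460/530 nm ratio gave %Activity and AC50.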
Experiment [11] can be described thus: qHTS for differential inhibitors of proliferation of Plasmodium falciparum line W2 (AID 1883).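 Further: parasites grown with compound for 72 h before lysis and staining.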 Further: potency means the concentration at half of the fitted maximal effect. To be noted: Potency: Plasmodium falciparum W2 proliferation inhibition.
A short description of experiment [12]: qHTS for differential inhibitors of proliferation of Plasmodium falciparum line HB3 (AID 1886).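 Further: parasites grown with compound for 72 h before SYBR Green readout.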 To be noted: Potency: Plasmodium falciparum HB3 proliferation inhibition.
Experiment [13] concerns the target Ferritin light chain (Equus caballus) (UniProt P02791). In words: qHTS Validation Assay for Identification of Novel General Anesthetics (AID 2323). Further: series mostly up to about 77 µM. The gist of the method: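 Competitive displacement of profluorescent 1-aminoanthracene (1-AMA, 50% saturated solution in PBS) from 10 uM horse-spleen apoferritin. Compounds incubated 10 min at room temperature; fluorescence read at 380 nm excitation/535 nm emission, normalized to free 1-AMA and complex, fitted with four-parameter Hill equation.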

The target in experiment [14] is ATP-dependent DNA helicase Q1 (Homo sapiens) (UniProt P46063). As to the kind of experiment: qHTS Validation Assay for Inhibitors of RecQ-Like Dna Helicase 1 (RECQ1) (AID 2353). The gist of the method: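 50 nM RECQ1T1 preincubated 15 min with compound in Tris pH 8.0 buffer with MgCl2, DTT, Tween-20 and 2.5 ug/ml poly(dI-dC); started with 200 nM TAMRA/BHQ-2 forked duplex and 2 mM ATP. Unwinding read as fluorescence (525/598 nm), two reads 2 h apart.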

Experiment [15] is described as follows: Quantitative high throughput screen for delayed death inhibitors of the malarial parasite plastid, 96 hour incubation (AID 488745).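 Further: luciferase-expressing P. falciparum in erythrocytes at 2% hematocrit and 0.1% parasitemia; series mostly up to about 29 µM; nearly all actives have a fitted effect of over 70% in size.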 The gist of the method:
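Infected erythrocytes were added to compound in Albumax-supplemented RPMI 1640 at 0.1% parasitemia and 2% hematocrit (final), incubated 96 h at 37 C under 5% CO2, then luciferase reagent was added and luminescence measured.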

Experiment [16] can be described thus: Quantitative high throughput screen for delayed death inhibitors of the malarial parasite plastid, 48 hour incubation (AID 488752). Further: nearly all actives have a fitted effect of over 65% in size. Further: potency means the concentration at half of the fitted maximal effect. The gist of the method: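 Readout is firefly luciferase luminescence from a reporter integrated into the parasite genome, with lower signal taken as inhibited growth. Infected red cells (0.1% parasitemia, 2% hematocrit final) are cultured with compound for one 48 h cycle at 37 C.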

The nature of experiment [17]: qHTS for differential inhibitors of proliferation of Plasmodium falciparum line Dd2 (AID 1882). Further: series mostly up to about 29 µM; nearly all actives have a fitted effect of over 65% in size. To be noted: Potency: Plasmodium falciparum Dd2 proliferation inhibition. The gist of the method: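 Dd2-infected erythrocytes (0.3% parasitemia, 2.5% hematocrit final) incubated with compound 72 h at 37 C, 5% CO2; lysed with saponin/Triton buffer containing SYBR Green I, incubated overnight in the dark, then read by fluorescence (485/535 nm). Normalized to 0.29 uM artemisinin and DMSO.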

A short description of experiment [18]: qHTS Assay for Modulators of Human Peripheral Myelin Protein 22 (PMP22) Expression/Activity (AID 1967; active means well fitted curve in the direction sought with a large enough effect in the signal ratio; the % refers to the signal ratio). The gist of the method:
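MSC80 mouse Schwann cells stably carrying Pmp22 promoter–green click beetle luciferase plus EF-alpha–red luciferase control were dosed for 24h at 37 °C. Dual-colour luminescence was filter-overlap corrected; %Activity came from green/red ratio versus untreated cells.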

For experiment [19], the target named is RecQ-like DNA helicase BLM (Homo sapiens) (UniProt P54132). In words: qHTS Validation Assay for Inhibitors of Bloom's syndrome helicase (BLM) (AID 2364). The gist of the method: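 50 nM BLM preincubated 15 min at room temperature with compound in pH 8.0 Tris buffer containing 2.5 ug/ml poly(dI-dC); started with 200 nM TAMRA/BHQ-2 forked duplex and 2 mM ATP (final). Unwinding read as TAMRA fluorescence increase, two reads 2 h apart.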
RecQ-like DNA helicase BLM (Homo sapiens), sequence (P54132 whole entry, looked up): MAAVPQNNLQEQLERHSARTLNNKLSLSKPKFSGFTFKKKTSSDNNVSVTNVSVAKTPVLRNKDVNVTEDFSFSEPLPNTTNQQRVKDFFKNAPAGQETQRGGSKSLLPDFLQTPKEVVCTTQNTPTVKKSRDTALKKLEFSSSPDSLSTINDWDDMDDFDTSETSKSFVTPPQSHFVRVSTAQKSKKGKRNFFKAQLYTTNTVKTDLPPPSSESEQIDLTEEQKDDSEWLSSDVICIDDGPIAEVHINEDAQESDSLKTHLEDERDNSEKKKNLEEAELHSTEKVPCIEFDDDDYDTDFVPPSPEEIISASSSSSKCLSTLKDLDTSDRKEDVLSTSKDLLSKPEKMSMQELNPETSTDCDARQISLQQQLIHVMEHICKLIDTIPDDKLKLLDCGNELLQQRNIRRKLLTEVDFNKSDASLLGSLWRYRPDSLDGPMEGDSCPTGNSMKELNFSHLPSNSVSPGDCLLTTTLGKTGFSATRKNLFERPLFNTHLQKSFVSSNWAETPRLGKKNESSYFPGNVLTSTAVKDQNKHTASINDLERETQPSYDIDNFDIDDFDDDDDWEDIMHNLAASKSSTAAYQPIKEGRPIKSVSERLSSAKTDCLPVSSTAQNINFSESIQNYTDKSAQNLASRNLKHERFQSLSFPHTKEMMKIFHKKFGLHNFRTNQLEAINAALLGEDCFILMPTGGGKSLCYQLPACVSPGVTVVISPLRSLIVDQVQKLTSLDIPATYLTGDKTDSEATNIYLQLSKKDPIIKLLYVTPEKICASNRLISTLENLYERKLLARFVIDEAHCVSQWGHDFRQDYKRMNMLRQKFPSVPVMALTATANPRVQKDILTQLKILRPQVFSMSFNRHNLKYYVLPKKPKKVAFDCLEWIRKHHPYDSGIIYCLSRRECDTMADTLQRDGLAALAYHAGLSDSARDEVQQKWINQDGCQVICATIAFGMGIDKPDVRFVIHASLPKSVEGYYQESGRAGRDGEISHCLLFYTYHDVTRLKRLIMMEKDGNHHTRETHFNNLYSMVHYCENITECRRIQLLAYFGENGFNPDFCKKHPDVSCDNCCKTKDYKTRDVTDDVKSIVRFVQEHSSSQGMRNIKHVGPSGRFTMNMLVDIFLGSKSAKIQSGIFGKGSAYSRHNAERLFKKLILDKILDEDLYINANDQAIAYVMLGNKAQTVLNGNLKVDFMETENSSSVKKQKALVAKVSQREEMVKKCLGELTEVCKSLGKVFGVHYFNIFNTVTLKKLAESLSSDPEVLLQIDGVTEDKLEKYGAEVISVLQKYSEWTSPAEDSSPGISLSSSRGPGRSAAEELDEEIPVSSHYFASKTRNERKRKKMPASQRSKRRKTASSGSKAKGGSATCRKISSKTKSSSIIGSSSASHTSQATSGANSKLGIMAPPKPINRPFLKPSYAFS

The target in experiment [20] is ATP-dependent 6-phosphofructokinase (Trypanosoma brucei brucei) (UniProt O15648). In words: qHTS Validation Assay to Find Inhibitors of T. brucei phosphofructokinase (AID 485368). Further: potency means the concentration at half of the fitted maximal effect. The gist of the method: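 Steps: substrate mix (0.5 mM F6P, 0.1 mM ATP, MgCl2, TEA pH 8.0); compound; 1.25 nM T. brucei PFK; 45 min RT; ATP depletion 10 min; ADP-to-ATP detection 10 min; luminescence read; curve fitting and classification.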
ATP-dependent 6-phosphofructokinase (Trypanosoma brucei brucei), sequence (O15648 whole entry, looked up): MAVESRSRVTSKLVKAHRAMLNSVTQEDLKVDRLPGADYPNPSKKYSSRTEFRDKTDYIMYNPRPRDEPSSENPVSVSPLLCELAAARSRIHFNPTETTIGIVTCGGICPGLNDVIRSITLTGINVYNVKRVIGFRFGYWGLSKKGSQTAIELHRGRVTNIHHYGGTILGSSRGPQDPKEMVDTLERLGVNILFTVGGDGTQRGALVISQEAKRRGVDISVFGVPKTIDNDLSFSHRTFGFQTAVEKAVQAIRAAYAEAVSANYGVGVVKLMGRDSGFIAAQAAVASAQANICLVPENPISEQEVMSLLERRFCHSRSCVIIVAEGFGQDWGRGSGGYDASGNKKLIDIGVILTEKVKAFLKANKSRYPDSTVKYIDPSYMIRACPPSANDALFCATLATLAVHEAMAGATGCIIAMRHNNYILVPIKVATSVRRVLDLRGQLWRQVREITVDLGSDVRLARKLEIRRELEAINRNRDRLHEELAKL

SMILES strings stand for the structures. Inconclusive results are not listed. Activity calls are given as the source filed them. Unless noted, the call rests on the fitted dose curve; in most records, active means well fitted curve in the direction sought with a large enough effect; inconclusive means small, poorly fitted or top-dose-only effect, or another doubt; inactive means no such curve, though single readings can be large; an effect the other way counts as inactive or inconclusive.

Ubiquitin carboxyl-terminal hydrolase 2 (Homo sapiens), sequence (O75604 whole entry, looked up): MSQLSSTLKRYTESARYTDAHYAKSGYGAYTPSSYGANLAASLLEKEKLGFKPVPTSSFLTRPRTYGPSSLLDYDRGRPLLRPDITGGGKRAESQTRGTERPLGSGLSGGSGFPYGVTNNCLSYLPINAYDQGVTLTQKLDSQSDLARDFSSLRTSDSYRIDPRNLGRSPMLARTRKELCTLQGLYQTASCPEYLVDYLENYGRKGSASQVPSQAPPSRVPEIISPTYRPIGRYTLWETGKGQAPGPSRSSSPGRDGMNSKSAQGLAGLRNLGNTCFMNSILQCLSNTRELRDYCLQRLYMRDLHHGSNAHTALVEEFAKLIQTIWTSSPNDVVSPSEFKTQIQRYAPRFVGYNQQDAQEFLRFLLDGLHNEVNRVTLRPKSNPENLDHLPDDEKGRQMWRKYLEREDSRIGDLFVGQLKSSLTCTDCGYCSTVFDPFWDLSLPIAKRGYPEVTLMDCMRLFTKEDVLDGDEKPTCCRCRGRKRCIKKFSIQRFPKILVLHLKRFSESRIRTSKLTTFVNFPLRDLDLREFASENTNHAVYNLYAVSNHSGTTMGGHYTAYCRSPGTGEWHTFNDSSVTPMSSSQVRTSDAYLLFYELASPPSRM
Beta-2 adrenergic receptor (Homo sapiens), sequence (P07550 whole entry, looked up): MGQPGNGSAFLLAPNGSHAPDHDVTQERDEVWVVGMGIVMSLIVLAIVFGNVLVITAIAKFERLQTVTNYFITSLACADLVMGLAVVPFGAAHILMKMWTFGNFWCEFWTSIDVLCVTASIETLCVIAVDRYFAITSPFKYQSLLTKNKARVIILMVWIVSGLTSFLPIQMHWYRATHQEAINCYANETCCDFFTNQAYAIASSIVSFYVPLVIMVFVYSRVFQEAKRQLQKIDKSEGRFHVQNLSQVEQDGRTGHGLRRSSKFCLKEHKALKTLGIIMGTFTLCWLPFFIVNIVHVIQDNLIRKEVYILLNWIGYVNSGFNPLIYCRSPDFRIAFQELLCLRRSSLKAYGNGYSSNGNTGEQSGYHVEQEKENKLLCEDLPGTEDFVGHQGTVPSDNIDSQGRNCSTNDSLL
DNA polymerase III PolC-type (Bacillus subtilis (strain 168)), sequence (P13267 whole entry, looked up): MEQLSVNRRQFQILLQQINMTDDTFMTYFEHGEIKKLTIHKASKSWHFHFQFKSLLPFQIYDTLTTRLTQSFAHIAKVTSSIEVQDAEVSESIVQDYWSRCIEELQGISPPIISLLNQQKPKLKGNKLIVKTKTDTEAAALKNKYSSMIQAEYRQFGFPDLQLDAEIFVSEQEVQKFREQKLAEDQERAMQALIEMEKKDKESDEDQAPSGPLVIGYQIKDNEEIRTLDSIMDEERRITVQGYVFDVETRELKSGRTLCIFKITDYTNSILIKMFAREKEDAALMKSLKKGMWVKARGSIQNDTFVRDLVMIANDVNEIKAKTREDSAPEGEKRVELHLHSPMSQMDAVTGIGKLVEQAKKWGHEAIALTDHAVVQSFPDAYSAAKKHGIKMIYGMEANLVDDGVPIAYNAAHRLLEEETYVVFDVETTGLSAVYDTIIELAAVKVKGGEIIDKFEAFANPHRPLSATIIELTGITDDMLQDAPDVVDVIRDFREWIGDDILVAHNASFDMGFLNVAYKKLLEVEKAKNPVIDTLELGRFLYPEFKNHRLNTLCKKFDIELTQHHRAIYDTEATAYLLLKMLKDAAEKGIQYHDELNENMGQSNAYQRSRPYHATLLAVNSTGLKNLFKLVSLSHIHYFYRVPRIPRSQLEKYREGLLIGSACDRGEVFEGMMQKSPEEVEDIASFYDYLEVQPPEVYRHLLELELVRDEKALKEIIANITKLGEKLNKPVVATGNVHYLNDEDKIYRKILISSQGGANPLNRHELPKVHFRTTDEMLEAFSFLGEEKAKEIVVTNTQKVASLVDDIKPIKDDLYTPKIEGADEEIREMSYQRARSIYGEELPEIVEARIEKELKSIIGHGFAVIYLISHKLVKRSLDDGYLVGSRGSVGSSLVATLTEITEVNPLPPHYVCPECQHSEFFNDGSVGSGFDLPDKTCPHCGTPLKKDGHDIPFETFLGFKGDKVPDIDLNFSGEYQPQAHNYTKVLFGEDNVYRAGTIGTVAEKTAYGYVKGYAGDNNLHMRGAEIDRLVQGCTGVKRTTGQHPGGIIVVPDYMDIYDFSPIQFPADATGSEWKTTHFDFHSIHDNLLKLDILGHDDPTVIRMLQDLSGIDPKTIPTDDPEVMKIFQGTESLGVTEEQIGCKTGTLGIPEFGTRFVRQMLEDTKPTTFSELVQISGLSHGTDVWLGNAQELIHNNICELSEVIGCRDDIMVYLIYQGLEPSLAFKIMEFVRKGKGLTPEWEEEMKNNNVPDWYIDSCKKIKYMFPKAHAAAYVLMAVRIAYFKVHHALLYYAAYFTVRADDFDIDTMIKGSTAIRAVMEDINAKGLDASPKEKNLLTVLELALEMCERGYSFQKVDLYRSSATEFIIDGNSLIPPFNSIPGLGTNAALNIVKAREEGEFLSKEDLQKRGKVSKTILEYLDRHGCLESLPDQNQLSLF
Ferritin light chain (Equus caballus), sequence (P02791 2-175 limits assumed): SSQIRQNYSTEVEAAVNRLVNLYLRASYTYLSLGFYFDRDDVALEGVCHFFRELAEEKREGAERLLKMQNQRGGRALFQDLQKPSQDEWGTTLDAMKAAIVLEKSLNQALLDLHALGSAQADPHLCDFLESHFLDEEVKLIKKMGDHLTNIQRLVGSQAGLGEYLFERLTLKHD

Take `NC(=O)c1ccc2[nH]ccc2c1`: the outcome in experiment [1], in experiment [3], in [5], in experiment [6], in experiment [7] and in experiment [8] was inactive. Also, in experiment [9], the call was inactive. Besides, the Potency result in [2] and in [4] was “inactive” in each case.
Take `Cc1ccnc2c1NC(=O)c1cccnc1N2C1CC1`: the compound was classed as inactive in experiment [10].
For `Cc1ccc(S(=O)(=O)N[C@@H](Cc2ccccc2)C(=O)CCl)cc1`, the Potency in [11] was 11.2 µM (active). The Potency result in [12], in [15] and in experiment [16] was “inactive” in each case. In addition, the outcome in experiment [13], in experiment [14], in experiment [5], in [6], in experiment [8] and in experiment [9] was inactive.
In the case of `CC1=C(C(=O)O)N2C(=O)[C@@H](NC(=O)C(N)c3ccccc3)[C@H]2SC1` (stereo partly specified), the Potency result in [17], in experiment [11], in [12], in experiment [2], in [4] and in experiment [15] was “inactive” each time. Besides, the Potency entry in [16] is “inactive”. In addition, the result in experiment [18], in experiment [13], in experiment [14], in experiment [3], in experiment [5] and in experiment [6] was inactive. In addition, the result in experiment [7], in [8] and in experiment [9] was inactive.
Take `COc1ccc2cc3[n+](cc2c1OC)CCc1cc2c(cc1-3)OCO2`: the outcome in experiment [10] was inactive.
As to `CCCCS(=N)(=O)CCC(N)C(=O)O` (stereo unspecified), the Potency entry in experiment [17], in [12], in [2], in experiment [4], in experiment [20] and in experiment [15] was “inactive” each time. For the same compound, the result in [18], in experiment [13], in experiment [14], in [19], in [1] and in experiment [3] was inactive. In addition, the compound was called inactive in [5], in [6], in experiment [7], in [8] and in experiment [9]. Also, the Potency in experiment [16] was 2.08 µM (active).
With `N=C(N)c1ccc(OCCCCCOc2ccc(C(=N)N)cc2)cc1`, in [10], the compound was classed as inactive.
With `COc1cc2nc(N3CCCN(C)CC3)nc(NC3CCN(Cc4ccccc4)CC3)c2cc1OC`, the figures for the Potency in experiment [2] and in experiment [4] were 2.61 µM (active) and 6.56 µM (active), respectively. Moreover, the call in experiment [5], in [6], in [8] and in experiment [9] was inactive.
As to `O=C(O)c1cc(=O)[nH]c(=O)[nH]1`, the compound was classed as inactive in experiment [10].
In the case of `N[C@@H](Cc1ccc(O)c(O)c1)C(=O)O`, the compound was called inactive in [1], in experiment [3], in [6], in [7], in [8] and in experiment [9]. The Potency result in experiment [2] and in [4] was “inactive” in each case. For the same compound, the Potency in experiment [20] is 23.9 µM (active).
In the case of `O=C(O)C1CCCN(CCC=C(c2ccccc2)c2ccccc2)C1` (stereo unspecified), the Potency result in experiment [17], in [11], in [12], in experiment [2], in experiment [4] and in experiment [15] was “inactive” in each case. Also, the Potency entry in [16] was “inactive”. Further, the compound was called inactive in experiment [18], in experiment [13], in [14], in experiment [19], in experiment [1] and in [3]. Further, the call in [5], in experiment [6], in [7], in [8] and in experiment [9] was inactive.
Consider `OCc1ccc(-c2nn(Cc3ccccc3)c3ccccc23)o1`, for which the Potency in [11] was 8.91 µM (active). Besides, the compound was called inactive in [13], in [14], in experiment [1], in experiment [3], in [5] and in [6]. The outcome in experiment [8] and in experiment [9] was inactive. Besides, the Potency entry in experiment [2], in [4], in experiment [15] and in experiment [16] was “inactive” throughout.
As to `NC(N)=NC(N)=NCCc1ccccc1`, the compound was classed as inactive in [10].
On to `CC(=O)[C@H]1CC[C@H]2[C@@H]3CCC4=CC(=O)CC[C@]4(C)[C@H]3CC[C@]12C`, for which the outcome in experiment [14], in experiment [19], in experiment [1], in experiment [3], in [5] and in experiment [6] was inactive. The outcome in experiment [8] and in experiment [9] was inactive. In addition, the Potency result in [2], in experiment [4], in experiment [20] and in experiment [16] was “inactive” in each case.
